TGFb SMAD3 inh: TGF-b pathway inhibition | HepG2 CAGA-GFP TGF-b/SMAD3 reporter, GFP fluorescence, 18 h; TGF-beta stimulated, 500 pg/mL final | Potency, µM (titrated, usually from 46.1 µM), actives largely listed as inhibitors | hit rate 1.2% among 410,000 | AID 588855; further: nearly all actives have a fitted effect of over 65% in size
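TGF-beta reporter screen: HEPG2 CAGA-GFP, 1% FBS, 500 pg/mL TGF-beta final, 18 h; per-cell GFP summed per well; curves fitted and categorized by class.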
HepG2 tox: kills HepG2 cells in TGF-b inhibitor counter-screen. HepG2 CAGA-GFP viability, ATP luminescence, 18 h. Potency, µM (titrated, usually from 46.1 µM), most hits filed as cytotoxic. hit rate 0.76% among 410,000. AID 588856
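CellTiter-Glo luminescence gave cytotoxicity after 18 hours at 37 degrees C. The cells were HepG2 CAGA-GFP in 1% FBS DMEM, stimulated with 500 pg/mL TGF-beta after compound addition. %Activity was normalised to no-cell wells (complete cell-killing) and DMSO (no toxicity), and curves were fitted and classified.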
ATXN2 expr inh: reduces ATXN2 reporter expression in HEK-293 cells; Potency, µM (series often up to 57 µM), usual class: inhibitors; HEK-293 ATXN2-luciferase reporter, luminescence, 24 h; hit rate 0.72% among 360,000; further: nearly all actives have a fitted effect of over 55% in size
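qHTS (up to 57 uM final) was run with 24 h compound exposure of reporter cells at 37 °C. Each well was multiplexed: SteadyGlo luminescence measured ATXN2-luciferase expression after a fluorogenic Gly-Phe-AFC viability readout (25 uM final).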
TDP1 cell noCPT: qHTS for Inhibitors of human tyrosyl-DNA phosphodiesterase 1 (TDP1): qHTS in cells in absence of CPT | DT40 Tdp1-/- hTDP1 cells, no CPT, ATP luminescence, 48 h | Potency, µM (titrated, usually from 46.2 µM), most hits filed as inhibitors | hit rate 15% among 420,000; further: nearly all actives have a fitted effect of over 55% in size
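Stably hTDP1-transfected Tdp1-null chicken DT40 cells were treated with library compounds minus camptothecin and grown for at least 48 hr at 37 °C, after which cellular ATP was quantified by luminescence.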
DT40 TDP1 CPT: growth inhibition of DT40 Tdp1-/-;hTDP1 cells with camptothecin (screen for TDP1 inhibitors). hit rate 12% among 420,000. chicken DT40 Tdp1-/-;hTDP1 cells + 20 nM CPT, ATP luminescence, 48 h. Potency, µM (highest dose often 46.2 µM), hits mostly inhibitors; further: nearly all actives have a fitted effect of over 55% in size
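Chicken DT40 Tdp1-/- cells stably complemented with human TDP1 were seeded at 400 cells/well in medium containing 20 nM camptothecin, exposed to pin-transferred compounds, and grown at 37 °C for at least 48 hr. Viability was read as ATP luminescence.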
ATXN viability: reduces viability in counter-screen for ATXN expression inhibitors. S2 cells (HEK-293 line with an ATXN2-luciferase reporter) viability, CellTiter-Fluor protease fluorescence, 24 h. hit rate 0.49% among 400,000. Potency, µM (top dose mostly 56.7 µM), hits mostly cytotoxic; further: nearly all actives have a fitted effect of over 40% in size
A number is an active result; . = inactive; ? = inconclusive; / = no result given; ! = a repeat was not active; [ ] = another dose, or the depositor's remark. Most compounds without a hit are left out; they make up all but 17% or so of the library. The call rests on the fitted dose curve; in most records, active means well fitted curve in the direction sought with a large enough effect; inconclusive means small, poorly fitted or top-dose-only effect, or another doubt; inactive means no such curve, though single readings can be large; an effect the other way counts as inactive or inconclusive.

SMILES | TGFb SMAD3 inh | HepG2 tox | ATXN2 expr inh | TDP1 cell noCPT | DT40 TDP1 CPT | ATXN viability
Cc1ccc(C(=O)NCCNc2ccc([N+](=O)[O-])cc2C(F)(F)F)cc1 | . | . | . | 18µM | 18µM | .
CCNC(=O)C1(C)CCCN1Cc1ccccc1Cl (centres undefined) | . | . | . | ? | 23µM | .
O=C1C(Oc2ccccc2)C(c2ccc3c(c2)OCO3)N1CCc1ccc(F)cc1 (centres undefined) | . | . | . | ? | . | .
O=C(N/N=C/c1c(O)n(Cc2ccccc2)c(=O)c2ccccc12)c1cccnc1 | . | . | 16.8µM | 9.2µM | ? | /
OCCc1c[nH]c2ccc(C(F)(F)F)cc12 | . | . | . | . | . | .
O=C1NC(=S)S/C1=C\c1cc(Cl)ccc1Cl | ? | . | . | ? | 21µM | .
COc1ccc(CN2C(=O)CSCC2(C)C(=O)NC(C)C)cc1 (centres undefined) | / | / | / | . | . | /
O=C(c1ccc(COc2ccc(Cl)cc2Cl)o1)N1CCCC1 | . | . | . | 18.4µM | . | .
Cc1cccc(-n2ncc(C(=O)Nc3ccc4c(c3)OCO4)c2C2CCN(C(=O)OC(C)(C)C)CC2)c1 | ? | . | / | ? | 18µM | /
CS(=O)(=O)N1CCc2cc(C(=O)Nc3ccc(COCC(F)(F)F)cc3)ccc21 | . | . | . | ? | 18µM | ?
CC[C@]12c3[nH]c4ccc(OC)cc4c3CCN1C(=O)C(CC(=O)NC/C=C(\C)CCC=C(C)C)C[C@@H]2C(=O)N1CCN(C(=O)c2ccco2)CC1 (some centres undefined) | ? | . | ? | ? | ? | ?
CCNC(=S)Nc1ccc(Cl)c(C(F)(F)F)c1 | ? | . | . | 23µM | . | .
CCOC(=O)c1cc(S(=O)(=O)N2CCN(c3ccc(C)cc3C)CC2)[nH]n1 | ? | . | . | 21µM | 9.2µM | .
Cc1cccc(NC(=O)C2CCCN(c3cnccn3)C2)c1 (centres undefined) | . | . | / | . | . | .
OCC1(Cc2ccccc2Cl)CCN(C/C=C/c2ccccc2)CC1 | ? | . | / | 18.4µM | ? | .
COc1cc(C(C)=O)ccc1OCC(O)Cn1nc(C)c(Br)c1C (centres undefined) | . | . | . | ? | ? | .
COc1ccc(/C(C)=N/Nc2ccc(C(=O)O)cc2)c(OC)c1 | . | . | . | . | . | .
CCCCC1=CC2=CC(=O)C(C)(OC(=O)CC)C(=O)C2=CN1Cc1ccccc1 (centres undefined) | . | . | . | 18µM | 13µM | ?
CCOc1ccc(CCNC(=O)COC(=O)CNC(=O)c2ccc(Br)o2)cc1OCC | . | . | . | . | ? | .
Cc1ccccc1N1CCN(C2CCCN(C(=O)c3noc4c3CCCC4)C2)CC1 (centres undefined) | ? | . | . | 8.2µM | 9.2µM | .
COc1ccc(Cn2c(O)c(C=Nc3ccccc3C(=O)O)c3ccccc3c2=O)cc1 | . | . | . | 10.3µM | 14.6µM | ?
CCOC(=O)C1=CNS(=O)(=O)NC1CCc1ccccc1 (centres undefined) | . | . | . | 23µM | ? | .
Cc1nn(-c2ccccc2)c(Cl)c1C(=O)NC1CCCCC1 | . | . | . | . | . | ?
CCc1nnc(NC(=O)Cc2cc(OC)c(OC)c(OC)c2)s1 | . | . | ? | . | . | .
CCCCC(=O)N(c1ccc2oc(C)c(C(C)=O)c2c1)S(=O)(=O)c1ccc(F)cc1C | . | . | . | 10.3µM | 14.6µM | .
SMILES | TGFb SMAD3 inh | HepG2 tox | ATXN2 expr inh | TDP1 cell noCPT | DT40 TDP1 CPT | ATXN viability
CCOC(=O)CSC1=NC(=O)/C(=C\c2ccc(OC(C)=O)cc2)S1 | . | . | ? | 2.9µM | 2.6µM | /
CC1CCC2(CC1)NC(=O)N(CC(=O)Nc1cccc(S(=O)(=O)N3CCCC3)c1)C2=O (centres undefined) | . | . | / | ? | ? | .
O=Cc1cc2ccccc2nc1SCCCF | . | . | .[11.3 µM] | 4.6µM | ? | .
COc1ccccc1C1C2=C(N=C3SCC(=O)N31)c1ccccc1CC2 (centres undefined) | . | . | . | ? | ? | ?
O=C(CSc1nccc(-c2ccc(Br)cc2)n1)NCCc1ccccc1 | . | . | . | . | ? | .
CCCn1c(SCC(=O)N2c3ccc(F)cc3CCC2C)nnc1-c1ccccn1 (centres undefined) | . | . | . | 21µM | ? | .
COc1cc(OC)c(OC)cc1CN1CCOc2ccc(CN3C[C@@H](C)O[C@@H](C)C3)cc2C1 | / | / | / | ? | .[9.04 µM] | .
Cc1cc(C(=O)N2CCN(c3ccc(F)cc3)CC2)c2c(C)nn(-c3cccc(Cl)c3C)c2n1 | . | . | . | 14.6µM | 20.6µM | .
CN1CCN(c2ccccc2NC(=O)c2sc3ccccc3c2Cl)CC1 | . | . | . | 21µM | ? | .
Cc1ccc(S(=O)(=O)Cc2ccccc2Cl)cc1 | . | . | . | 20.6µM | ? | .
CCOc1ccc(CCN2C(=S)N([C@@H](Cc3ccc(O)cc3)CN3CCCC3CN3C(=S)NC[C@@H]3Cc3ccc(O)cc3)C[C@@H]2CC(C)C)cc1 (some centres undefined) | ? | . | ? | ? | ? | .
O=C(Nc1cccc(F)c1)c1c(O)c2ccccc2[nH]c1=O | . | . | . | . | . | .
O=C(NNC1=Nc2ccccc2SC1)c1ccc(F)cc1 | . | . | . | 23µM | ? | .
CN1CCN(C(=O)C2CCN(c3ncc(C(F)(F)F)cc3Cl)CC2)CC1 | . | . | . | 20.6µM | ? | .
Cc1ccc(NC(=O)CSc2ccc(C(N)=O)cc2[N+](=O)[O-])cc1 | . | . | . | ? | ? | .
CCOCCCNCc1ccc(OCc2ccccc2C)c(OC)c1 | . | . | / | ? | ? | .
CCCNC(=O)C1(C)CCCN(Cc2csc3ccccc23)C1 (centres undefined) | . | . | . | ? | ? | .
COc1ccc(CN2CCSc3sccc3C2=O)cc1 | . | . | / | . | . | .
Cc1sc2nc(CN3CCCC3)nc(N3CCN(S(=O)(=O)c4cccc(F)c4)CC3)c2c1C | . | . | . | ? | ? | ?
Cc1ccc(C(=O)OC(C)C(=O)NC(C)CCc2ccccc2)o1 (centres undefined) | . | . | / | . | . | .
Cc1nnc(NC(=O)c2c(-c3ccccc3Cl)noc2C)s1 | . | . | .[11.3 µM] | . | . | .

Bioassay records as filed in PubChem.
